# In paper PMC7862700, “An all-to-all approach to the identification of sequence-specific readers for epigenetic DNA modifications on cytosine”:
# How the values were obtained:
# Experiment in all cases: DAPPL (digital affinity profiling via proximity ligation, sequencing); 10 mM Tris-HCl pH 7.5, 50 mM NaCl, 1 mM DTT, 4% glycerol, room temperature, 30 min; GST-TFs on glutathione beads, 16-mer random dsDNA library, 0.1% formaldehyde crosslink after washing; high values mean tight binding
# Details in all cases: protein: recombinant; tags: N-terminal GST; dsDNA, one strand shown
# FEV = molecular target: T1, FEV (Homo sapiens, UniProt Q99581 1-238)
# T1 sequence: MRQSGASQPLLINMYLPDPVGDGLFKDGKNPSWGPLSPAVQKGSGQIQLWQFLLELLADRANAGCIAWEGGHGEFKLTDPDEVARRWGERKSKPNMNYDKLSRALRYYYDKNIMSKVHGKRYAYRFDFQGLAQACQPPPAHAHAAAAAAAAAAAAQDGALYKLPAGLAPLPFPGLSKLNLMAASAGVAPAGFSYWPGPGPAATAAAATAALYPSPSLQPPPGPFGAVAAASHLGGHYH
# In short: (§1)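 GST fusions of human transcription factors were expressed in yeast and captured with glutathione beads. Once given DNA barcodes and pooled alongside a tag-only sample, they were incubated for 30 min at room temperature with 200 nmole of a random double-stranded 16-mer DNA library in Tris/NaCl/DTT/glycerol buffer, then washed, crosslinked (0.1% formaldehyde), proximity-ligated, PCR-amplified and sequenced on an Illumina NextSeq500. The binding signal of each hexamer is its read frequency for a factor divided by its frequency for the tag-only sample.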
# ETV5 = ETV5 (Homo sapiens, UniProt P41161 1-510)
# In short: as §1
# SPIC = molecular target: T2, SPIC (Homo sapiens, UniProt Q8N5J4 1-248)
# T2 sequence: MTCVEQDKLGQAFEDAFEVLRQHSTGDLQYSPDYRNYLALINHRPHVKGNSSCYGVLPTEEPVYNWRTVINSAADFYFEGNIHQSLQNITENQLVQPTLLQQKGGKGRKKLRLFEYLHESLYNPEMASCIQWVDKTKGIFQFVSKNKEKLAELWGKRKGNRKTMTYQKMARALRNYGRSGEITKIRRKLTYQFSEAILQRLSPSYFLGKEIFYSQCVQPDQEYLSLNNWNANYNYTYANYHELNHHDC
# In short: as §1
# ELF4 = ELF4 (Homo sapiens, UniProt Q99607 1-663)
# In short: as §1
# ELK4 = molecular target: T3, ELK4 (Homo sapiens, UniProt P28324-2 1-405)
# T3 sequence: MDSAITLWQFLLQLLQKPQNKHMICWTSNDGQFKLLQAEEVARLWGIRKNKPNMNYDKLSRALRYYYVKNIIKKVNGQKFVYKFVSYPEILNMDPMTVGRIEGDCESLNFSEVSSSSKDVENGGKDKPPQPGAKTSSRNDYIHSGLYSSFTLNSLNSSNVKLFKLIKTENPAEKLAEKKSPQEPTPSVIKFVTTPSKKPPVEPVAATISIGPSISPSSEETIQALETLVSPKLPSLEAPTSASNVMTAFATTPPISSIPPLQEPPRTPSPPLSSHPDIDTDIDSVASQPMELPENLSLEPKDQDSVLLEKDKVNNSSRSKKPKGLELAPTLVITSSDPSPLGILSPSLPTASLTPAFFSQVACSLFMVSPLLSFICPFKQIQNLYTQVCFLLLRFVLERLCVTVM
# In short: as §1
# ETV2 = molecular target: T4, ETV2 (Homo sapiens, UniProt O00321 1-342)
# T4 sequence: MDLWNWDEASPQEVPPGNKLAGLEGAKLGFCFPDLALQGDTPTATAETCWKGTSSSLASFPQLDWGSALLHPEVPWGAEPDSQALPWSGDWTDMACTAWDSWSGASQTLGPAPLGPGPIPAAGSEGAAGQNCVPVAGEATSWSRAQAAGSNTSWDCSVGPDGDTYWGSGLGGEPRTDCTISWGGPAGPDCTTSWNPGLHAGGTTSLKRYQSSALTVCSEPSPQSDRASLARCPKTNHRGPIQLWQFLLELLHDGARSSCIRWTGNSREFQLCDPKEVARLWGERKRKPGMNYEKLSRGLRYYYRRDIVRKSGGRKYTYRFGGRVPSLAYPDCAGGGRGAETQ
# In short: as §1
# ELF3 = molecular target: T5, ELF3 (Homo sapiens, UniProt P78545 1-371)
# T5 sequence: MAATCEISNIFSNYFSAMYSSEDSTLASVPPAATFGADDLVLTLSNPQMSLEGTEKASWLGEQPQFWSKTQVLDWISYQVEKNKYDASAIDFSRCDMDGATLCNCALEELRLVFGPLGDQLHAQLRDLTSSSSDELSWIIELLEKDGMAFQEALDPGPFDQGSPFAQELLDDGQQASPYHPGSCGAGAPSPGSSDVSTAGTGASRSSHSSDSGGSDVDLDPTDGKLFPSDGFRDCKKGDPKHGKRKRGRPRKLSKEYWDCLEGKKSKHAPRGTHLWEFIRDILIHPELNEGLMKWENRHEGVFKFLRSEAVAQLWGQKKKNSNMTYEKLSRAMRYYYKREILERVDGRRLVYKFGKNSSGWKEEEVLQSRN
# In short: as §1
# ETV1 = ETV1 (Homo sapiens, UniProt P50549 1-477)
# In short: as §1
# ERF = molecular target: T6, ERF (Homo sapiens, UniProt P50548 1-548)
# T6 sequence: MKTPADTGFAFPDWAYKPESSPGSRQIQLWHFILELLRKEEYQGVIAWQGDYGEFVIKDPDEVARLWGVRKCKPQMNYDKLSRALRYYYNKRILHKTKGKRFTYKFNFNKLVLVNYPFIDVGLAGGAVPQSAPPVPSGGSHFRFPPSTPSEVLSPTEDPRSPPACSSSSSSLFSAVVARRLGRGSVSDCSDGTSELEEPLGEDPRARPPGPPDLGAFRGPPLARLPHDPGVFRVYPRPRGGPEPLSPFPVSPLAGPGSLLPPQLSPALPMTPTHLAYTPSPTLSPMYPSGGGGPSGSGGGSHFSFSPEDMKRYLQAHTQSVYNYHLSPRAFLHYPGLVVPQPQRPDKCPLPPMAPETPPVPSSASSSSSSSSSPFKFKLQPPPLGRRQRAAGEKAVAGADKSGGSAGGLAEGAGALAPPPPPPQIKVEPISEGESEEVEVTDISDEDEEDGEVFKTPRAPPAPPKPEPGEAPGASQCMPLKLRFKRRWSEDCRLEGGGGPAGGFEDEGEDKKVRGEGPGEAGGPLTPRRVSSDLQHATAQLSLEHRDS
# In short: as §1
# ETV3L = molecular target: T7, ETV3L (Homo sapiens, UniProt Q6ZN32 1-361)
# T7 sequence: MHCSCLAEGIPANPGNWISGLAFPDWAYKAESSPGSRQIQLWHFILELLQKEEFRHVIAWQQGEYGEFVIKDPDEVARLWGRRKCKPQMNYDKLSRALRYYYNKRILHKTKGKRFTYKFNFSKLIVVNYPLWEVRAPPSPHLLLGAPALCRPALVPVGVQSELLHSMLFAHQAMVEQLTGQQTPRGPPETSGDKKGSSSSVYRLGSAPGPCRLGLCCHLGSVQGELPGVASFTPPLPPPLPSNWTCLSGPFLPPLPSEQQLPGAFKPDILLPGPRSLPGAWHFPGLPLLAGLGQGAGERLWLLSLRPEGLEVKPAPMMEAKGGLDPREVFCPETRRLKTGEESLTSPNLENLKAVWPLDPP
# In short: as §1
# ETS2 = molecular target: T8, ETS2 (Homo sapiens, UniProt P15036 1-469)
# T8 sequence: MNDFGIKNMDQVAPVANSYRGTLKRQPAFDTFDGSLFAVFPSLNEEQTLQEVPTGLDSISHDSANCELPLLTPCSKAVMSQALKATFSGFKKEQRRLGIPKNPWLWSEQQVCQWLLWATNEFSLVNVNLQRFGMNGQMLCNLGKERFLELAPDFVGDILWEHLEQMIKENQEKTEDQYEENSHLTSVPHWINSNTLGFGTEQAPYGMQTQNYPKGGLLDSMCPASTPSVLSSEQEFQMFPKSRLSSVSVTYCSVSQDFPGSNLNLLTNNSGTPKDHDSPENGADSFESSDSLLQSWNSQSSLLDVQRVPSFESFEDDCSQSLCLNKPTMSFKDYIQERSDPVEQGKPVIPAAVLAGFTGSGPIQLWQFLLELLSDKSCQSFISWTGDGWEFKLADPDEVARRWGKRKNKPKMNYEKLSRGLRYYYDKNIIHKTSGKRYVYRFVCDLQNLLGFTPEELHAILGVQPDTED
# In short: as §1
# SPDEF = molecular target: T9, SPDEF (Homo sapiens, UniProt O95238 1-335)
# T9 sequence: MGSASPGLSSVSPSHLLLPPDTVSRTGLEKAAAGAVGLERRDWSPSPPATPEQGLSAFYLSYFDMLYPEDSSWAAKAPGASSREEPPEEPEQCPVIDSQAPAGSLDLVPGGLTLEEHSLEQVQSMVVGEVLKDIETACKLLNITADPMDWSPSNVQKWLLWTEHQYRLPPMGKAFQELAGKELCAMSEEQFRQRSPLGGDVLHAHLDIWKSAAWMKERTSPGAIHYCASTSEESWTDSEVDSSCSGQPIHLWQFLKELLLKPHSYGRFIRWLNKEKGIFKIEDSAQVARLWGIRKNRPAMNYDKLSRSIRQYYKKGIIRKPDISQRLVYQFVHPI
# In short: as §1
# ETV7 = molecular target: T10, ETV7 (Homo sapiens, UniProt Q9Y603 1-341)
# T10 sequence: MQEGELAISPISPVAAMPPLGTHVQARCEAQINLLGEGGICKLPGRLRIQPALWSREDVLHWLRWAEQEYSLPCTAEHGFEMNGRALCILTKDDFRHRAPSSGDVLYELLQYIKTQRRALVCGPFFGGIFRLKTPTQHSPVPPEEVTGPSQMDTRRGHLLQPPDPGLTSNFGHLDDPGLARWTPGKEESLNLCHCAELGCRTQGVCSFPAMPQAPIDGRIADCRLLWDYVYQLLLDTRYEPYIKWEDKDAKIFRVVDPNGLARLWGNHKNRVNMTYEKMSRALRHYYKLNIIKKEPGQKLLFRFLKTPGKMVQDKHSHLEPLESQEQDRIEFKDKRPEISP
# In short: as §1
# ELF5 = molecular target: T11, ELF5 (Homo sapiens, UniProt Q9UKW6-2 1-255)
# T11 sequence: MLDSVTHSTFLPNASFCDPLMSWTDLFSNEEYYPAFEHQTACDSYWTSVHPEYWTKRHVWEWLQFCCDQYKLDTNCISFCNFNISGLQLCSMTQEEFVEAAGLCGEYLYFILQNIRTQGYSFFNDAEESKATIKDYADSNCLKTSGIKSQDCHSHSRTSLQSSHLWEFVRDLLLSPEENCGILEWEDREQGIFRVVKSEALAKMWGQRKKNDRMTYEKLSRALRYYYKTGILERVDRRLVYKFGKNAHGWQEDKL
# In short: as §1
# ETV3 = molecular target: T12, ETV3 (Homo sapiens, UniProt P41162-2 1-143)
# T12 sequence: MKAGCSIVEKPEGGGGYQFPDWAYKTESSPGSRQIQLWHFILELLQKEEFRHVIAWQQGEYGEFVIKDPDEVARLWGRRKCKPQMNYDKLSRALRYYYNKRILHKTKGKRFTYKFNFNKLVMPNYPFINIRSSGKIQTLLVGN
# In short: as §1
# ETV6 = ETV6 (Homo sapiens, UniProt P41212 1-452)
# In short: as §1
# Chain of ELF4 (Q99607 whole entry): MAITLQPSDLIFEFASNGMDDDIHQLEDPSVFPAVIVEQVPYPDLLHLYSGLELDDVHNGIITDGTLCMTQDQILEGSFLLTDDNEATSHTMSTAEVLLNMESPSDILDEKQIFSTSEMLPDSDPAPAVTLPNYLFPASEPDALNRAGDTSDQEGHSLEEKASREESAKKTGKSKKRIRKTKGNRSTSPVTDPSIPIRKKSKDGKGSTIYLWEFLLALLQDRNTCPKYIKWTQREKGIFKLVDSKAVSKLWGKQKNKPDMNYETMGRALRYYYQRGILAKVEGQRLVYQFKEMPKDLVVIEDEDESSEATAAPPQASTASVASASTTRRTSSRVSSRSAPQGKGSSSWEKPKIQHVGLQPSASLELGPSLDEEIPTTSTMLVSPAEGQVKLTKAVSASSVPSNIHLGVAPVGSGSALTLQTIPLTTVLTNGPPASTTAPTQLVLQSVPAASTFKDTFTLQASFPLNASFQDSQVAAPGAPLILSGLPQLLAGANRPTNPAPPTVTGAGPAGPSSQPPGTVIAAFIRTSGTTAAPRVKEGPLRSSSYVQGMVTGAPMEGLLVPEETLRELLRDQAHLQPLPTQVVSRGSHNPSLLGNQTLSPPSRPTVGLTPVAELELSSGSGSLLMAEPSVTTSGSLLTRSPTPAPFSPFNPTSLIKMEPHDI
# Chain of ETV6 (P41212 whole entry): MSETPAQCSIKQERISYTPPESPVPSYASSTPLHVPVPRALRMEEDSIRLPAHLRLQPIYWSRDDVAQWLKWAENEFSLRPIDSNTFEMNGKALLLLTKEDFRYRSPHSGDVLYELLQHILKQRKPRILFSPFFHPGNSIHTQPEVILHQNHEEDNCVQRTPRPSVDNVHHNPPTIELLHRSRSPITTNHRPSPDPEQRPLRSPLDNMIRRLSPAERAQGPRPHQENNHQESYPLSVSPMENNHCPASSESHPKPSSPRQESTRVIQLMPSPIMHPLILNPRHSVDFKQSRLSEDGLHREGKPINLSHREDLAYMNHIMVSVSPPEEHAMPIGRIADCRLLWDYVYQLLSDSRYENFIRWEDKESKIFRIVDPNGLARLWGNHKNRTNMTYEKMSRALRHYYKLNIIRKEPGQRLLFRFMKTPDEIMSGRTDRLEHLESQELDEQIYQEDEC
# Chain of ETV1 (P50549 whole entry): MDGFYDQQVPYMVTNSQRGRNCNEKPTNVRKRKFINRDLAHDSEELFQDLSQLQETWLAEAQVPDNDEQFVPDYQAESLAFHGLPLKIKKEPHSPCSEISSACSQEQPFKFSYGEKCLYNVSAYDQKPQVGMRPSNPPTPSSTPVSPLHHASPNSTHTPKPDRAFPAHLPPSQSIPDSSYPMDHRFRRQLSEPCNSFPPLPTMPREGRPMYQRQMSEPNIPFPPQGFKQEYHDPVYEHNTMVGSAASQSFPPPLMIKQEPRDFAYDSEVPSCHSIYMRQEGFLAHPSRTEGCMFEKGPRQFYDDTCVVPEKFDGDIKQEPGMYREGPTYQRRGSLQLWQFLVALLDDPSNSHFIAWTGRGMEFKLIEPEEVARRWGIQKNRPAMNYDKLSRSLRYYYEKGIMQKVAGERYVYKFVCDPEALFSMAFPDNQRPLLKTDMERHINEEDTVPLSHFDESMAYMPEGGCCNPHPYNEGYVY
# Chain of ETV5 (P41161 whole entry): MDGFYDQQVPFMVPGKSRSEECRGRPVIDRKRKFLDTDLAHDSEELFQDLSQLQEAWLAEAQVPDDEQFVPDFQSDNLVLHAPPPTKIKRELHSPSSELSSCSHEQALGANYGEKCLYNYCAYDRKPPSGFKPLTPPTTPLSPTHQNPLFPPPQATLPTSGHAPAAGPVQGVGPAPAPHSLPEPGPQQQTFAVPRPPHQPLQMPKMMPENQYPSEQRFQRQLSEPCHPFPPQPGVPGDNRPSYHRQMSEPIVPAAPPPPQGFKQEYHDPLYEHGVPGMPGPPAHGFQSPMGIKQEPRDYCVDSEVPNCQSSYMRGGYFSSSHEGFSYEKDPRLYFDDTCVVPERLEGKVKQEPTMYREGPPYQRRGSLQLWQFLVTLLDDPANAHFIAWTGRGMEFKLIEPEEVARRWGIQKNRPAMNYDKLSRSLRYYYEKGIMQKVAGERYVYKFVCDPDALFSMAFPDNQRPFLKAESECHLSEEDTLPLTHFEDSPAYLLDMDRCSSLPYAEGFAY
Sequence,binding signal (FEV),binding signal (ETV5),binding signal (SPIC),binding signal (ELF4),binding signal (ELK4),binding signal (ETV2),binding signal (ELF3),binding signal (ETV1),binding signal (ERF),binding signal (ETV3L),binding signal (ETS2),binding signal (SPDEF),binding signal (ETV7),binding signal (ELF5),binding signal (ETV3),binding signal (ETV6)
CAACAC,"1.11 fold enrichment (6-mer frequency, TF over GST control)","1.07 fold enrichment (6-mer frequency, TF over GST control)","1.08 fold enrichment (6-mer frequency, TF over GST control)","1.14 fold enrichment (6-mer frequency, TF over GST control)","1.2 fold enrichment (6-mer frequency, TF over GST control)","1.08 fold enrichment (6-mer frequency, TF over GST control)","1.09 fold enrichment (6-mer frequency, TF over GST control)","1.11 fold enrichment (6-mer frequency, TF over GST control)","1.16 fold enrichment (6-mer frequency, TF over GST control)","1.13 fold enrichment (6-mer frequency, TF over GST control)","1.13 fold enrichment (6-mer frequency, TF over GST control)","1.13 fold enrichment (6-mer frequency, TF over GST control)","1.13 fold enrichment (6-mer frequency, TF over GST control)","1.1 fold enrichment (6-mer frequency, TF over GST control)","1.15 fold enrichment (6-mer frequency, TF over GST control)","1.11 fold enrichment (6-mer frequency, TF over GST control)"
CGCTAC,"1.18 fold enrichment (6-mer frequency, TF over GST control)","1.15 fold enrichment (6-mer frequency, TF over GST control)","1.18 fold enrichment (6-mer frequency, TF over GST control)","1.24 fold enrichment (6-mer frequency, TF over GST control)","1.2 fold enrichment (6-mer frequency, TF over GST control)","1.25 fold enrichment (6-mer frequency, TF over GST control)","1.24 fold enrichment (6-mer frequency, TF over GST control)","1.27 fold enrichment (6-mer frequency, TF over GST control)","1.24 fold enrichment (6-mer frequency, TF over GST control)","1.17 fold enrichment (6-mer frequency, TF over GST control)","1.24 fold enrichment (6-mer frequency, TF over GST control)","1.21 fold enrichment (6-mer frequency, TF over GST control)","1.2 fold enrichment (6-mer frequency, TF over GST control)","1.16 fold enrichment (6-mer frequency, TF over GST control)","1.16 fold enrichment (6-mer frequency, TF over GST control)","1.27 fold enrichment (6-mer frequency, TF over GST control)"
CAAATG,"1.11 fold enrichment (6-mer frequency, TF over GST control)","1.09 fold enrichment (6-mer frequency, TF over GST control)","1.01 fold enrichment (6-mer frequency, TF over GST control)","1.15 fold enrichment (6-mer frequency, TF over GST control)","1.11 fold enrichment (6-mer frequency, TF over GST control)","1.19 fold enrichment (6-mer frequency, TF over GST control)","1.15 fold enrichment (6-mer frequency, TF over GST control)","1.19 fold enrichment (6-mer frequency, TF over GST control)","1.25 fold enrichment (6-mer frequency, TF over GST control)","1.11 fold enrichment (6-mer frequency, TF over GST control)","1.15 fold enrichment (6-mer frequency, TF over GST control)","1.19 fold enrichment (6-mer frequency, TF over GST control)","1.2 fold enrichment (6-mer frequency, TF over GST control)","1.1 fold enrichment (6-mer frequency, TF over GST control)","1.13 fold enrichment (6-mer frequency, TF over GST control)","1.18 fold enrichment (6-mer frequency, TF over GST control)"
